Source: PubChem BioAssay (National Center for Advancing Translational Sciences (NCATS))
In the library only some 6.2% were active in any assay of this set; here they are far more common.
Lassa entry inh: qHTS for Inhibitors of binding or entry into cells for Lassa Virus; Lassa virus pseudotype entry inhibition, cell reporter; 300,000 compounds, 1.2% hits; Potency, µM (series often up to 37.9 µM), for the others: at the highest dose activity change, negative = inhibition, usual class: inhibitors; calls by dose curve; tested in HEK293 cells; note: potency is the fitted concentration of half-maximal effect; nearly all actives have a fitted effect of over 50% in size
FMDV inh: High Throughput Screening for Foot and Mouth Disease Virus Antivirals | 410,000 compounds, 1.2% hits | FMDV antiviral cell-based qHTS | Potency, µM (doses to about 57.9 µM), for inactives: at the top dose activity change, negative = inhibition, hits mostly inhibitors; calls by dose curve; tested in HEK293T cells; note: read-out not given here; potency is the fitted concentration of half-maximal effect; nearly all actives have a fitted effect of over 45% in size
Marburg entry inh: qHTS for inhibitors of binding or entry into cells for Marburg Virus; 300,000 compounds, 1.8% hits; AID 540276, 2011; Potency, µM (titrated, usually from 37.8 µM), for the others: top-dose activity change, negative = inhibition, most hits filed as inhibitors; Marburg virus pseudotyped entry inhibition, cell reporter; calls by dose curve; tested in HEK293 cells; note: potency is the fitted concentration of half-maximal effect
HCMV inh: qHTS Assay for inhibitors of the human cytomegalovirus (HCMV); AID 1259415, 2018; activity change, negative = inhibition, % at 57.5 µM; HFF cells, HCMV-luciferase reporter, 72 h; active compounds read low; 410,000 compounds, 4.5% hits; in the data active = activity change below about -60%; inconclusive = no clear call, values can overlap the other calls; inactive = above about -39%
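HFF cells seeded 16 h at 37C, treated with compounds, infected with luciferase-reporter HCMV at MOI 1 PFU/cell; luciferase read at 72 h post infection, normalized to buffer-only and Salinomycin controls.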
An asterisk follows results filed as active; ? = inconclusive; / = no result shown; ! = repeats disagree; [ ] = dose if it differs, or a comment. % is set by controls: 0 for no effect and ±100 for the full control effect.

SMILES	Lassa entry inh	FMDV inh	Marburg entry inh	HCMV inh
Cc1cc(C)cc(Nc2cc(C(=O)NCCCN(C)C3CCCCC3)c3ccccc3n2)c1	-27%[46.1 µM]	?	?	-99*
CCC(C)NC(=O)CN1C(=O)c2cccnc2Oc2ccc(C)cc21 (stereo not given)	8%[46.1 µM]	-12%	/	18
COc1ccc(C(CNC(=O)Cc2ccc(-c3ccccc3)cc2)N(C)C)cc1 (stereo not given)	13%	-20%	11µM*	7
Cc1nnc(N2CCC(C(=O)NCc3ccc(F)cc3)CC2)c2nn(-c3ccc(Cl)cc3)c(C)c12	-9%[46.1 µM]	-28%	/	-86*
O=C(CCl)N1CCN(S(=O)(=O)Cc2ccccc2)CC1	/	28µM*	/	-76*
CCOC(=O)N(O)c1ccc(C=Cc2ccccc2)cc1	0.63µM*	15%	1.3µM*	-62*
CCOc1ccc(Sc2cc(C(=O)NCCc3ccc(OC)c(OC)c3)c3ccccc3n2)cc1	-8%[46.1 µM]	14µM*	/	-27
CCCCc1nn(-c2cc(Cl)ccc2OC)c2c1C(=O)CC(C)(C)C2	/	-15%	/	24
CCCSc1nc2c(cnn2-c2ccccc2)c(=O)n1N	8.9µM*	-6%	?	73
Cc1c(C(=O)N(C)c2ccccc2)sc2nc(-c3ccc(F)cc3)cn12	-8%[46.1 µM]	34%	/	-26
Cc1ccc(NS(=O)(=O)c2cc(-c3cnc(C4CC4)o3)ccc2C)cc1Cl	?	48%	/	-64*
NCc1csc(Nc2ccc(C(=O)c3ccccc3)cc2)n1	/	-2%	/	5
CCc1nn(CCCC(=O)NCc2ccc(OC(C)C)cc2)c(=O)c2cc3occc3n12	18%[46.1 µM]	-32%	?	?
O=C(CN1C(=O)S/C(=C\c2ccccc2)C1=O)NNC(=O)c1ccccc1O	?	8%	7%	-24
NS(=O)(=O)c1ccc(CCNC(=O)c2cc(-c3cccs3)nc3ccccc23)cc1	?	1%	7.9µM*	-39
O=C(COC(=O)COc1ccccc1)NCCc1ccccc1	?	-16%	15%[46.1 µM]	1
O=c1c2cn[nH]c2nc(SCc2ccccc2F)n1-c1ccc(Br)cc1	?	-21%	?	-71*
COc1cccc(CNC(=S)NC2CCCC2)c1	8%	15%	-4%	-61*
Cc1ccc(/C=C2\C(=O)ON=C2c2ccccc2)o1	-6%	-4%	-9%[46.1 µM]	?
C=CCN=c1scc(-c2ccc(F)cc2)n1/N=C/c1ccccn1	?	0%	?	-85*
CCCCCNC(=O)c1nc(-c2c(F)cccc2F)oc1-c1ccccc1	/	-12%	/	-31
O=C(Nc1ccccc1-c1nc2ccccc2o1)c1ccc2c(c1)OCCO2	/	/	-1%	/
Cc1ccc(S(=O)(=O)c2ccc([N+](=O)[O-])o2)cc1	?	18µM*	7.9µM*	-28
Cc1ccc(S(=O)(=O)NNC(=O)c2ccc(O)cc2)cc1	-2%	34%	11%	-26
CCOC(=O)Cn1cnc2c(nnn2-c2ccc(C)cc2)c1=O	22%	0%	0%	-74*
SMILES	Lassa entry inh	FMDV inh	Marburg entry inh	HCMV inh
O=C(NCCN1CCOCC1)c1cc(Sc2ccccc2Cl)nc2ccccc12	-29%	/	-31%	-61*
COc1cc(N/N=C/c2ccc(N(C)C)cc2)ncn1	/	-19%	/	70
COc1ccc(OC)c(NC(=O)CC2SC(=Nc3ccc(F)cc3)N(CCC3=CCCCC3)C2=O)c1 (stereo not given)	?	-23%	?	2
Cc1ccccc1-n1nnnc1Sc1nnnn1-c1ccccc1	?	8.9µM*	?	?
CCC(C)(C)NC(=O)C(c1cccc(OC)c1OC)N(C(=O)CCC(=O)Nc1cc(C)on1)C(C)C (stereo not given)	4%	-16%	16%[46.1 µM]	-79*
CCN(CC)c1ccc(/C=N/NC(=O)c2cccc(S(=O)(=O)Nc3ccccc3OC)c2)cc1	/	-12%	/	-16
O=C(COC(=O)c1cc(F)c(F)cc1Cl)NC1CCCCCC1	/	-6%	/	-12
CC(O)(C#CCN1CCCCCC1)c1ccccc1 (stereo not given)	3%	-6%	-1%[46.1 µM]	-102*
O=C(CCl)Nc1cccn2ncnc12	?	-9%	?	-60*
CC1CCCN(S(=O)(=O)c2cc(C(=O)NCCc3ccc(S(N)(=O)=O)cc3)ccc2Cl)C1 (stereo not given)	/	18µM*	/	?
Brc1ccc(-c2csc(/N=C/N3CCOCC3)n2)cc1	?	-5%	?	5
O=C(CSc1ccc(Cl)cc1)Nc1ccc(NC(=O)c2ccco2)cc1	-6%	/	7%	-9
Cc1ccc(-n2c3nc(=O)[nH]c(=O)c-3cc3cc([N+](=O)[O-])ccc32)cc1C	?	28µM*	?	-99*
O=C(c1ccncc1)N1N=C2CCCCCC2C1(O)C(F)(F)F (stereo not given)	12%	-3%	6%	?
Cc1cccc(NC(=O)c2ccc(F)c(S(=O)(=O)N3CCC4(CC3)OCCO4)c2)c1	7%[46.1 µM]	9%	/	-7
O=C(CCc1c[nH]c2ccccc12)N1CCCCCCC1	0%[46.1 µM]	18%	18%[46.1 µM]	-28
CCOc1ccc(Nc2nc(N)nc(CCl)n2)cc1	?	13%	?	-96*
CCC1Oc2ccc(C)cc2N(CC(=O)N(Cc2ccc(C)o2)C2CCCC2)C1=O (stereo not given)	?	22µM*	?	26
Cc1cccc(C)c1NC(=O)c1cc(S(=O)(=O)N2CCOCC2)cn1C	/	0%	/	9
Cc1ccccc1S(=O)(=O)NCc1cccnc1	-3%	33%	8%	-24
[O-][n+]1c2c(c3c4non(O)c4ccc31)CCCC2	-4%	/	3%	-97*
CS(=O)(=O)c1ncc(Cl)c(C(=O)N(Cc2ccc(Cl)cc2)Cc2ccco2)n1	?	?	?	-107*
Cc1ccc(N2CCN(C(=O)Nc3cccc([N+](=O)[O-])c3)CC2C)cc1 (stereo not given)	?	?	?	-65*
COc1ccc(C2C(C(=O)Nc3ccccn3)=C(C)Nc3ncnn32)c(OC)c1 (stereo not given)	/	-22%	3%	-64*
Cc1cccc(NC(=O)c2ccccc2-c2ccccc2)c1	3%	-18%	-13%[46.1 µM]	-104*
O=C(Cn1ncc2c1-c1ccccc1OC2)N1CCc2ccccc21	-6%	-26%	1%	-1
C=CCN1C(=O)c2ccccc2Sc2ccc(C(=O)NCCC)cc21	/	-10%	/	-5
O=c1oc2ccccc2c(Cl)c1CN1CCCCC1	/	?	/	-64*
CCC(=O)Nc1c(C(=O)Nc2ccc3c(c2)OCCO3)oc2ccccc12	?	33%	-4%	40
O=C(NCCc1cccs1)c1ccc(Cn2c(SCc3cccc(F)c3)nc3cccnc32)cc1	/	-16%	?	-5
